The supplement of paper PMC11634586
Where a name gives a salt, the structure may show the parent alone. A number with no mark means an inactive call.

Each compound was assayed on NCI-H1688 (assay: inhibition of cell viability relative to untreated control (fraction); higher = stronger growth inhibition, active = 0.5 or more). Conditions: 30 µM; 24 h.
Outline: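 Values are inhibition of cell viability expressed as a fraction, derived from viability normalised to untreated cells. NCI-H1688 small cell lung cancer cells in 96-well plates were exposed to a natural compound library (TargetMol) at 30 µM for 24 h at 37°C with 5% CO2, and Cell Counting Kit-8 absorbance at 450 nm was then read.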
In the case of `CCCCCCCCCCCCCCCC(=O)O` [Palmitic acid], the “inhibition of cell viability” value is reported as 0.0796.
For `C[C@@H]1O[C@@H](O[C@H]2[C@H](Oc3cc(O)c4c(c3)O[C@H](c3ccc(O)cc3)CC4=O)O[C@H](CO)[C@@H](O)[C@@H]2O)[C@H](O)[C@H](O)[C@H]1O` [Naringin], the “inhibition of cell viability” value was 0.06.
With `COC(=O)[C@H]1[C@H]2C[C@@H]3c4[nH]c5cc(OC)ccc5c4CCN3C[C@H]2C[C@@H](OC(=O)c2cc(OC)c(OC)c(OC)c2)[C@@H]1OC` [Reserpine] the “inhibition of cell viability” value was 0.981 (active).
`C[C@H](CCC(=O)O)[C@H]1CC[C@H]2[C@@H]3[C@H](O)C[C@@H]4C[C@H](O)CC[C@]4(C)[C@H]3CC[C@]12C` [Chenodeoxycholic acid] was tested, and the “inhibition of cell viability” value was 0.152.
For `C[n+]1cccc(C(=O)[O-])c1` [Trigonelline hydrochloride], the “inhibition of cell viability” value was -0.14.
For `Oc1cc(O)c2c(c1)OC(c1ccc(O)c(O)c1)C(OC1(c3ccc(O)c(O)c3)Oc3cc(O)cc(O)c3C(O)C1O)C2` (stereo not given) [Proanthocyanidins], the “inhibition of cell viability” value was -0.126.
`C[C@@H]1CC[C@]2(C(=O)O[C@@H]3O[C@H](CO)[C@@H](O)[C@H](O)[C@H]3O)CC[C@]3(C)C(=CC[C@@H]4[C@@]5(C)CC[C@H](O)[C@@](C)(CO)[C@@H]5CC[C@]43C)[C@@H]2[C@]1(C)O` [Pedunculoside] was tested, and the “inhibition of cell viability” value was 0.134.
For `CC(=O)Oc1cc(C)c(OC(C)=O)c2ccccc12` [Menadiol Diacetate], the “inhibition of cell viability” value was 0.384.
`Nc1nc(=O)c2c([nH]1)NCC(CNc1ccc(C(=O)N[C@@H](CCC(=O)O)C(=O)O)cc1)N2C=O` (stereo not given in full) [Calcium folinate] was tested, and the “inhibition of cell viability” value was 0.028.
In the case of `C=C(C)[C@@H]1CC[C@]2(CO)CC[C@]3(C)[C@H](CC[C@@H]4[C@@]5(C)CC[C@H](O)C(C)(C)[C@@H]5CC[C@]43C)[C@@H]12` [Betulin], the “inhibition of cell viability” value is reported as 0.831 (active).
For `COc1cc([C@@H]2c3cc4c(cc3[C@@H](O[C@@H]3O[C@@H]5CO[C@@H](C)O[C@H]5[C@H](O)[C@H]3O)[C@H]3COC(=O)[C@H]23)OCO4)cc(OC)c1O` [Etoposide], the “inhibition of cell viability” value was 0.664 (active).
For `Oc1ccc(CC2NCCc3cc(O)c(O)cc32)cc1` (stereo not given) [Demethyl], the “inhibition of cell viability” value was 0.182.
In the case of `CC1CCC(C(C)C)C(O)C1` (racemic) [DL-Menthol], the “inhibition of cell viability” value is reported as 0.0236.
With `C=C1CC[C@@H]2[C@](C)(CO)[C@H](O)CC[C@@]2(C)[C@@H]1C/C=C1/C(=O)OC[C@H]1O` [Andrographolide] the “inhibition of cell viability” value was 0.853 (active).
With `Cc1cccc(C)c1NC(=O)c1ccccc1C(=O)O` [Ftaxilide] the “inhibition of cell viability” value was -0.0604.
`CC[C@]12CCCN3CCc4c(n(c5ccccc45)[C@@](O)(C(=O)OC)C1)[C@@H]32` [Vincamine] was tested, and the “inhibition of cell viability” value was 0.408.
For `NCCCC(=O)O` [4-Aminobutyric acid], the “inhibition of cell viability” value was -0.231.
For `O=c1ccc2ccc(O)cc2o1` [7-Hydroxycoumarin], the “inhibition of cell viability” value was -0.0276.
For `COc1ccc(/C=C\c2cc(OC)c(OC)c(OC)c2)cc1O` [Combretastatin A4], the “inhibition of cell viability” value was 0.823 (active).
In the case of `CC(C)=C1C/C=C(\C)CC/C=C(\C)CC1=O` [Germacrone], the “inhibition of cell viability” value is reported as 0.245.
With `CCCCOC(=O)c1ccc(O)cc1` [Butylparaben] the “inhibition of cell viability” value was 0.197.
With `Nc1nc(=O)c2nc(CNc3ccc(C(=O)N[C@@H](CCC(=O)O)C(=O)O)cc3)cnc2[nH]1` [Folic acid] the “inhibition of cell viability” value was -0.206.
For `O=C(O)CCCC[C@@H]1SC[C@@H]2NC(=O)N[C@@H]21` [D-Biotin], the “inhibition of cell viability” value was -0.0414.
For `C[N+](C)(C)CC(=O)O` [Betaine], the “inhibition of cell viability” value was 0.299.
In the case of `O=c1c(O)c(-c2ccc(O)cc2)oc2cc(O)cc(O)c12` [Kaempferol], the “inhibition of cell viability” value is reported as -0.00334.
In the case of `COc1cc2c(cc1OC)[C@@H]1Cc3ccc(OC)c(OC)c3CN1CC2` [Rotundine, TETRAHYDROPALMATINE HYDROCHLORIDE], the “inhibition of cell viability” value is reported as -0.254.
With `COc1cc2ccc(=O)oc2cc1OC` [Scoparone] the “inhibition of cell viability” value was -0.0332.
With `C[N+]1(C)CCCC1C(=O)O` (stereo not given) the “inhibition of cell viability” value was 0.205.
In the case of `CC1(C)C2CCC1(C)C(O)C2` (stereo not given) [Borneol], the “inhibition of cell viability” value is reported as 0.16.
In the case of `COc1cc(O)c(C(C)=O)c(OC)c1` [Xanthoxyline], the “inhibition of cell viability” value is reported as -0.308.
